Screens deposited in PubChem by National Center for Advancing Translational Sciences (NCATS).
The entries come from a sample that favours hits as a whole.
Pf Dd2 growth = Plasmodium falciparum Dd2 growth inhibition | actives 4.3% (n = 120,000) | Potency, µM (titrated, usually from 28.9 µM), inactives show at the top dose activity, negative = inhibition, most hits filed as inhibitors | P. falciparum Dd2 growth, SYBR Green, 72 h; active means well fitted inhibition curve with a large enough effect;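 further: plate controls were DMSO vehicle for no effect and reference drug for full effect; nearly all actives have a fitted effect of over 65% in size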
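Infected erythrocytes (Dd2, 0.3% parasitemia, 2.5% hematocrit final) are added to compound in RPMI-1640/Albumax II medium, grown 72 h at 37C in low oxygen, then lysed with saponin/Triton-X containing SYBR Green and read by fluorescence.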
An asterisk follows results filed as active; i = inactive; [ ] = another dose, or the depositor's remark. Potency means the concentration at half of the fitted maximal effect.

SMILES | Pf Dd2 growth
Cn1cc([C@@H](NC(=O)CCC2=NNC(=O)CC2)C2CC(O)C2)cn1 (some centres not stated) | 0%
COC[C@H]1CCCN1Cc1cn(-c2ccccc2C)nc1-c1ccc(OC)c(F)c1 | i
CC(=O)N1CCC2(CC1)C(=O)NN=C2c1ccccn1 | 22%[44.1 µM]
CC1(C)[C@H](Cc2cc(COc3ccccc3)on2)C[C@@H]1NC(=O)COc1ccccc1 | 8.9µM*
COc1ccc(C(=O)N2CCC3(CC2)C(OC)C(=O)N3CC2CC2)cn1 (configuration not stated) | 16%
COc1cc(C(=O)Nc2sc3c(c2C(N)=O)CCC(C)C3)cc(OC)c1OC (configuration not stated) | 7%
Cc1ccc(C)c(Nc2nn3c(=O)c4ccc(C(=O)NCCc5ccccc5)cc4nc3s2)c1 | 6%
Cc1ccc(Nc2ncc(C(=O)N3CCN(c4cccc(Cl)c4)CC3)c3ccccc23)cc1Cl | i
NC(=O)C1CCN(c2ncncc2-c2nc(-c3ccccc3)no2)CC1 | -21%
COc1ccccc1CN1COc2ccc3c(C)cc(=O)oc3c2C1 | 7.1µM*
COc1ccc(CNC(=O)N2CCC3(CC2)CC(Cc2nc(C4CC4)no2)CCO3)cc1 (configuration not stated) | -10%
O=C(NCCCN1CCOCC1)C1CCc2ncc(-c3ccsc3)n2C1 (configuration not stated) | 21%
COc1cccc(CC(=O)N2C[C@@H](Oc3ccccc3)C[C@@H]2C(=O)N2CCOCC2)c1 | -12%
O=c1[nH]c(C2CCCN(Cc3cccc4ccccc34)C2)nn1-c1ccc(Cl)cc1 (configuration not stated) | 11%
COc1ccccc1C(=O)N1CCCC(CN2CCC(C)CC2)CC1 (configuration not stated) | i
COc1ccc(-c2cc(C[C@@H]3C[C@H](NCc4ccncc4)C3(C)C)no2)cc1 | -16%[44.1 µM]
CN(C)C(=O)c1cc(-c2ccc(S(C)(=O)=O)cc2)nc2c1cnn2C | 18%
COCCn1ncc(N2CCCC(CC(=O)NCc3ccccc3C)C2)cc1=O (configuration not stated) | -10%
COc1ccc(C(=O)N2CCN(C(=O)c3nnn4c3COC(c3ccccc3)C4)CC2)c(C)c1 (configuration not stated) | -2%
COc1ccc(C(=O)N[C@H]2CO[C@H]3[C@@H]2OC[C@@H]3n2nnnc2Oc2cccc(N(C)C)c2)cc1 | i
O=C(NC1CC1)c1ccccc1OC1CN(Cc2ccc(F)cc2)C1 | -20%
COCCNC(=O)Cn1cnc2sc(C)c(S(=O)(=O)N3CCN(c4ccccc4OC)CC3)c2c1=O | 4%
COC(=O)c1cn([C@H]2CO[C@H]3[C@@H]2OC[C@@H]3NCc2ccco2)nn1 | -4%[44.1 µM]
COCCc1nc(CNC(=O)C2CCCN(C(=O)N(C)C)C2)no1 (configuration not stated) | -2%
CCCCN(CCC(=O)NCCCOC)C(=O)c1ccoc1 | 6%
SMILES | Pf Dd2 growth
COc1ccc(NC(=O)N2CCC3(CC2)N(CC2CC2)C(=O)CS3=O)cc1 (configuration not stated) | -8%
Cc1ccc(Nc2c(-c3ccsc3)nc3cccc(C)n23)cc1 | -1%
CCn1c(=O)c2cc(C(=O)Nc3cc(OC)c(OC)c(OC)c3)sc2c2ccccc21 | i
COc1ccc2cc1Nc1ccc(cc1)C[C@H](NCc1ccc(C)o1)C(=O)N(C)[C@@H](C(=O)NCc1ccccc1)C2 | 0.89µM*
NC(=O)[C@@H](Cc1ccccc1)NC(=O)[C@@H]1C[C@@H](NS(=O)(=O)c2cccs2)CCN1C(=O)CSCC(=O)O | -11%
CCN(CC)C(=O)Cn1ccn2nc(-c3ccccc3)c(CO)c2c1=O | -61%
CC(=O)NC1(C)CCN(Cc2ccc(-c3ccc4ccccc4c3)cc2)C1 (configuration not stated) | 10µM*
COCCc1noc(-c2ccccc2OC2CN(C(=O)c3cnccn3)C2)n1 | 49%
CC(=O)Nc1ccc(CN2CCC3(CC2)CC(c2cccnc2)=NO3)cc1 | -8%
O=C(NCC(O)c1ccccc1C(F)(F)F)c1cccc(-n2cnnc2)c1 (configuration not stated) | 15%
COc1ccc(CN2C=C(C(=O)OCc3noc(-c4ccc(C)c(C)c4)n3)C(C)=NS2(=O)=O)cc1 | i
Cc1c(CC(=O)NC2CCOCC2)c2c(n1Cc1ccc(F)cc1)CCCC2=O | -13%
O=C([C@@H]1C[C@H](F)CN1C(=O)c1cccc(C(F)(F)F)c1)N1CCOCC1 | 50%
COc1ccc(F)cc1-c1ccc(C(=O)O)cc1 | i
CC(=O)Nc1ccc(CN2CCCC23Cc2ccccc2CNC3=O)cc1 (configuration not stated) | -1%
N#Cc1cccc(NC(=O)c2ccc3c(c2)N(Cc2cccc(Cl)c2)C(=O)c2ccccc2S3(=O)=O)c1 | 2.2µM*
O=C(CCn1ccn2nc3c(c2c1=O)CCCC3)NCCCc1ccccc1 | -19%
O=C(CSc1nnc(-c2ccc(Cl)cc2)c(-c2ccc(Cl)cc2)n1)NC1CCCC1 | i
Cc1ccc(S(=O)(=O)c2nnn3c2nc(NC(C)C)c2cc(Cl)ccc23)cc1C | 7%
Oc1ccccc1-c1cnc2n[nH]c(-c3ccc4c(c3)OCO4)c2n1 | 11µM*
COc1ccc(C(=O)N[C@@H]2C=C[C@@H](c3c(C)nn(-c4ccc(C(F)(F)F)cc4)c3C)C2)cc1 | -7%
CC(C)n1c(C2CCN(C(=O)CN3CCCCCC3)CC2)nn(C)c1=O | -8%
CCc1ccc(N2C(=O)CSC23C(=O)N(Cc2ccc(C)cc2)c2ccccc23)cc1 (configuration not stated) | -21%
O=C(NCCc1ccccc1)c1ccc(Cn2c(SCc3cccc(F)c3)nc3cccnc32)cc1 | 13µM*
Cc1cccn2c(Nc3ccccc3)c(-c3ccc(N4CCOCC4)cc3)nc12 | i
SMILES | Pf Dd2 growth
O=S(=O)(N[C@H]1CO[C@H]2[C@@H]1OC[C@@H]2Nc1nccc(-c2ccc3c(c2)OCO3)n1)c1ccc2ccccc2c1 | -8%
Cc1cc(C)c(CNC(=O)c2nc(-c3ccnn3C)cc3c2ccn3C(C)C)c(=O)[nH]1 | 7.1µM*
Cc1cc(F)ccc1NC(=O)CCSc1nc(-c2ccco2)cc(C(F)(F)F)n1 | 8.9µM*
CN1CCCC12Cc1ccccc1CN([S+](C)(=O)[O-])C2 (configuration not stated) | -27%[44.1 µM]
Cc1nn(C)c(C)c1C(=O)N1CCCn2ccnc2C1c1ccccc1 (configuration not stated) | 21%
Cc1ccc(-c2nnc(Nc3ccc(O)cc3)c3ccccc23)cc1S(=O)(=O)N1CCCCC1 | 10µM*
Cc1ccc(CNC(=O)NCC(=O)N2CCCCCNC(=O)CC2c2ccccc2)cc1 (configuration not stated) | -11%
Cc1cccc(Nc2nnc(-c3ccc(C)c(S(=O)(=O)N4CCN(C)CC4)c3)c3ccccc23)c1 | 10µM*
CCOC(=O)c1ccc(N2C(=O)c3n[nH]c(-c4cccs4)c3C2c2ccc(OC)cc2OC)cc1 (configuration not stated) | 11µM*
CCOc1ccc(CN2C(=O)C3(CCOCC3)CC2c2nnnn2C(C)(C)C)cc1 (configuration not stated) | -15%
CC(=O)NC1(C)CCN(Cc2ccccc2-c2ccccc2Oc2ccccc2)C1 (configuration not stated) | 5µM*
Cc1nnnn1CC(=O)N1CCCC(c2ccccc2)(c2ccccc2)C1 | -8%
Cc1nc(-c2ccccc2)n(CC(=O)Nc2ccc(F)c(Cl)c2)c(=O)c1CCO | 8.9µM*
